Assay outcomes from PubChem BioAssay.
Hits are enriched below; roughly 19% of the tested compounds scored in any of these assays.
HT1080-NT tox: kills 2HG-producing HT-1080-NT fibrosarcoma cells; HT-1080-NT fibrosarcoma viability, CellTiter-Glo ATP luminescence, 48 h; Potency, µM (doses to about 46.1 µM), actives largely listed as cytotoxic; actives 1.6% (n = 360,000); AID 686970;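 note: NT is the 2HG producing partner of a matched IDH1 knockdown line; nearly all actives have a fitted effect of over 55% in size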
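Fibrosarcoma NT cells, 750 per well in 5% FBS RPMI, were exposed to compound for 48 hours. Viability: CellTiter-Glo luminescence.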
TDP1 cell noCPT: qHTS for Inhibitors of human tyrosyl-DNA phosphodiesterase 1 (TDP1): qHTS in cells in absence of CPT. actives 15% (n = 420,000). AID 686978, 2013. Potency, µM (titrated, usually from 46.2 µM), actives largely listed as inhibitors. DT40 Tdp1-/- hTDP1 cells, no CPT, ATP luminescence, 48 h; note: nearly all actives have a fitted effect of over 55% in size
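Luminescent ATP content (CellTiter-Glo) served as the growth readout. Knockout chicken DT40 cells expressing human TDP1 were exposed to compounds without camptothecin for a minimum 48 hr at 37 °C.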
HT1080 IDH1KD tx: kills HT-1080 cells with IDH1 knockdown; HT-1080 IDH1 knockdown viability, ATP luminescence, 48 h; Potency, µM (doses to about 46.1 µM), usual class: cytotoxic; actives 2% (n = 360,000); AID 686971
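In this qHTS, HT-1080 cells depleted of IDH1 are exposed for 48 h at 37 °C to compound titrations. Toxicity is scored from CellTiter-Glo luminescence, with DMSO as full viability and medium alone as none.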
uPA surface inh: inhibitors of cell surface uPA generation; cell surface uPA generation assay, qHTS; Potency, µM (highest dose often 38.3 µM), actives largely listed as inhibitors; actives 0.31% (n = 330,000); active = well fitted inhibition curve with a large enough effect; inconclusive = small, poorly fitted or top-dose-only effect; inactive = no such curve, though single readings can be large or run the other way; tested in mouse RAW 264.7 cells; note: nearly all actives have a fitted effect of over 55% in size
DT40 TDP1 CPT: growth inhibition of DT40 Tdp1-/-;hTDP1 cells with camptothecin (screen for TDP1 inhibitors) | Potency, µM (highest dose often 46.2 µM), usual class: inhibitors | chicken DT40 Tdp1-/-;hTDP1 cells + 20 nM CPT, ATP luminescence, 48 h | actives 12% (n = 420,000) | AID 686979; note: nearly all actives have a fitted effect of over 55% in size
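Chicken DT40 Tdp1-/- cells stably complemented with human TDP1 were seeded at 400 cells/well in medium containing 20 nM camptothecin, exposed to pin-transferred compounds, and grown at 37 °C for at least 48 hr. Viability was read as ATP luminescence.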
IL-1B inflam inh: blocks inflammasome-driven IL-1 beta release. THP-1 LPS/ATP IL-1B secretion, AlphaLISA, 16 h; active compounds read low. activity change, % at 57.5 µM. actives 4.7% (n = 360,000); in the data active = activity change below about -50%; inconclusive = mostly about -30% to -49%
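Secreted IL-1B measured by AlphaLISA bead assay after 16 h compound exposure of THP-1 cells; compounds (final up to 57.5 uM) added 1 h before LPS (250 ng/mL) and ATP (1.25 mM) stimulation; lower signal means less secretion.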
Numbers stand for hits; [ ] = dose if it differs, or a comment. Unless noted, calls come from the whole dose curve; as a rule, active = well fitted curve in the direction sought with a large enough effect; inconclusive = small, poorly fitted or top-dose-only effect, or another doubt; inactive = no such curve, though single readings can be large; an effect the other way counts as inactive or inconclusive.

`N#Cc1ccc(/C=N/NC(=S)Nc2ccc(S(=O)(=O)N3CCOCC3)cc2)cc1` gave HT1080-NT tox inactive, TDP1 cell noCPT 21µM, HT1080 IDH1KD tx inactive, uPA surface inh inactive, DT40 TDP1 CPT inconclusive and IL-1B inflam inh inactive.
`O=C(c1cccc(Cl)c1)N1CCC(=O)N([C@H](COCc2cccc(Cl)c2)Cc2ccccc2)CC1` gave HT1080-NT tox inconclusive, TDP1 cell noCPT 23µM, HT1080 IDH1KD tx 16µM, DT40 TDP1 CPT inconclusive and IL-1B inflam inh inconclusive.
Screening CCOC(=O)c1ccc(OCCOc2cccc(C)c2)cc1 returned HT1080-NT tox inactive, TDP1 cell noCPT inactive, HT1080 IDH1KD tx inactive, uPA surface inh inactive, DT40 TDP1 CPT inactive and IL-1B inflam inh inactive.
`O=C(O)C(c1ccccc1)C(O)c1ccc2c(c1)OCO2` (centres undefined) gave HT1080-NT tox inactive, TDP1 cell noCPT inactive, HT1080 IDH1KD tx inactive, uPA surface inh inactive, DT40 TDP1 CPT inactive and IL-1B inflam inh inactive.
`CC(C)CNC(=S)N1CCC(c2nc(-c3ccc(F)cc3)no2)CC1` gave HT1080-NT tox inconclusive, TDP1 cell noCPT 21µM, HT1080 IDH1KD tx inconclusive, uPA surface inh inactive, DT40 TDP1 CPT 21µM and IL-1B inflam inh inactive.
For CN1CCN(C(=S)c2cn(CCOc3ccccc3)c3ccccc23)CC1 the results were HT1080-NT tox inactive, TDP1 cell noCPT inactive, HT1080 IDH1KD tx inactive, uPA surface inh inactive, DT40 TDP1 CPT inactive and IL-1B inflam inh inactive.
`CCn1cc2nc(SCC(=O)Nc3ccccc3C(F)(F)F)n(Cc3ccc(C)cc3)c(=O)c2n1` gave TDP1 cell noCPT 18µM and DT40 TDP1 CPT 16µM.
For O=C(c1cc([N+](=O)[O-])cc([N+](=O)[O-])c1)N(Cc1nnc(-c2ccccc2Cl)o1)C1CC1 the results were HT1080-NT tox inactive, TDP1 cell noCPT 18.4µM, HT1080 IDH1KD tx inactive, uPA surface inh inactive, DT40 TDP1 CPT inconclusive and IL-1B inflam inh inactive.
For O=C1OC(c2ccccc2)(c2cc(Br)ccc2O)c2ccccc21 (centres undefined) the results were HT1080-NT tox 16µM, TDP1 cell noCPT inconclusive, HT1080 IDH1KD tx 21µM, uPA surface inh inactive, DT40 TDP1 CPT 18µM and IL-1B inflam inh -92.
`CC1CCCCN1S(=O)(=O)Cc1ccccc1Cl` (centres undefined) gave HT1080-NT tox inactive, TDP1 cell noCPT inactive, HT1080 IDH1KD tx inactive, uPA surface inh inactive, DT40 TDP1 CPT inactive and IL-1B inflam inh inactive.
Screening O=C(Nc1cc(S(=O)(=O)N2CCOCC2)ccc1Cl)C(=O)c1c(-c2ccccc2)cc2ccccn12 returned HT1080-NT tox inactive, TDP1 cell noCPT 23µM, HT1080 IDH1KD tx inactive, uPA surface inh inactive, DT40 TDP1 CPT 21µM and IL-1B inflam inh inactive.
`O=S(=O)(c1ccccc1)N1CCN=C1SCc1c(F)cccc1Cl` gave HT1080-NT tox inactive, TDP1 cell noCPT inconclusive, HT1080 IDH1KD tx inactive, uPA surface inh inconclusive, DT40 TDP1 CPT 13µM and IL-1B inflam inh inactive.
For COc1cc(C(=O)Nc2ccc(S(=O)(=O)Nc3nccc(C)n3)cc2)c([N+](=O)[O-])cc1OC the results were HT1080-NT tox inactive, TDP1 cell noCPT inactive, HT1080 IDH1KD tx inactive, uPA surface inh inactive, DT40 TDP1 CPT inactive and IL-1B inflam inh inactive.
For C[C@@H]1CCCCO[C@H](CN(C)C(=O)Nc2ccc(F)cc2)[C@@H](C)CN([C@H](C)CO)C(=O)c2cc(N(C)C)ccc2O1 the results were HT1080-NT tox inactive, TDP1 cell noCPT inconclusive, HT1080 IDH1KD tx inactive, DT40 TDP1 CPT inconclusive and IL-1B inflam inh inactive.
Screening CSc1ccc(CN(C)C(=O)c2ccc(S(=O)(=O)Nc3ccccc3)cc2)cc1 returned HT1080-NT tox inactive, TDP1 cell noCPT 20.6µM, HT1080 IDH1KD tx inactive, uPA surface inh inactive, DT40 TDP1 CPT 18.4µM and IL-1B inflam inh -50.0.
`Cc1cccc(Nc2nc(-c3ccc(F)cc3)cs2)n1` gave HT1080-NT tox inactive, TDP1 cell noCPT inconclusive, HT1080 IDH1KD tx inactive, uPA surface inh inactive, DT40 TDP1 CPT 12µM and IL-1B inflam inh inactive.
CN1/C(=C\C=N\NC(=O)c2cccnc2)C(C)(C)c2ccccc21 was read as HT1080-NT tox inactive, TDP1 cell noCPT inconclusive, HT1080 IDH1KD tx inactive, uPA surface inh inactive, DT40 TDP1 CPT inactive and IL-1B inflam inh inactive.
`CCN(CC)c1ccc(/C=C(/C#N)c2nc3ccccc3[nH]2)c(OC(C)C)c1` gave HT1080-NT tox inconclusive, TDP1 cell noCPT 12µM, HT1080 IDH1KD tx inconclusive, uPA surface inh 10µM, DT40 TDP1 CPT 18µM and IL-1B inflam inh inactive.
Screening CC(=O)Nc1nc2cc3c(cc2s1)OCO3 returned HT1080-NT tox inactive, TDP1 cell noCPT 15µM, HT1080 IDH1KD tx inactive, uPA surface inh inactive, DT40 TDP1 CPT 23µM and IL-1B inflam inh inactive.
Screening COc1ccc(NC(=O)C2CCCCN2N)cc1OC (centres undefined) returned HT1080-NT tox inactive, TDP1 cell noCPT 18µM, HT1080 IDH1KD tx inactive, uPA surface inh inactive, DT40 TDP1 CPT inconclusive and IL-1B inflam inh inactive.
For COc1ccc(N(C(=O)Cc2cccs2)C2C=CS(=O)(=O)C2)cc1 (centres undefined) the results were HT1080-NT tox inactive, TDP1 cell noCPT inactive, HT1080 IDH1KD tx inactive, uPA surface inh inactive, DT40 TDP1 CPT inactive and IL-1B inflam inh inactive.
`O=S(=O)(c1ccc(Cl)c(NC(=S)N/N=C/c2ccc(O)cc2)c1)N1CCOCC1` gave HT1080-NT tox inactive, TDP1 cell noCPT 4.6µM, HT1080 IDH1KD tx inactive, uPA surface inh inactive, DT40 TDP1 CPT 4.1µM and IL-1B inflam inh inactive.
`COc1ccc(NC2CCCN(C(=O)CCc3ccncc3)C2)cc1OC` (centres undefined) gave HT1080-NT tox inactive, TDP1 cell noCPT inactive, HT1080 IDH1KD tx inactive, uPA surface inh inactive, DT40 TDP1 CPT inactive and IL-1B inflam inh inactive.
COc1ccccc1-c1noc(-c2ccccc2C(=O)Nc2ccccc2)n1 was read as HT1080-NT tox inactive, TDP1 cell noCPT inactive, HT1080 IDH1KD tx inactive, uPA surface inh inactive, DT40 TDP1 CPT inactive and IL-1B inflam inh inactive.
Cc1ccc(S(=O)(=O)NC(=O)C2(C)CCN2C(=O)c2ccc(C(F)(F)F)nc2C)cc1 (centres undefined) was read as HT1080-NT tox inactive, TDP1 cell noCPT inactive, HT1080 IDH1KD tx inactive, DT40 TDP1 CPT inactive and IL-1B inflam inh inactive.
For Cc1ccccc1Cn1c(COc2ccc(Cl)cc2)nc2ccccc21 the results were TDP1 cell noCPT 13µM and DT40 TDP1 CPT inconclusive.
`COc1ccc(-c2noc(-c3ccccc3C(=O)NCc3ccco3)n2)cc1OC` gave HT1080-NT tox inactive, TDP1 cell noCPT 15µM, HT1080 IDH1KD tx inactive, uPA surface inh inactive, DT40 TDP1 CPT inconclusive and IL-1B inflam inh inconclusive.
For CCOc1ccc(NC(=S)N(CCCN2CCOCC2)Cc2cn(C)c3ccccc23)cc1 the results were HT1080-NT tox inactive, TDP1 cell noCPT 14.6µM, HT1080 IDH1KD tx inactive, uPA surface inh inactive, DT40 TDP1 CPT inconclusive and IL-1B inflam inh inactive.
Screening CSC1=C(C#N)C(c2ccccc2)C(C(C)=O)=C(C)N1 (centres undefined) returned HT1080-NT tox inactive, TDP1 cell noCPT inactive, HT1080 IDH1KD tx inactive, uPA surface inh inactive, DT40 TDP1 CPT inactive and IL-1B inflam inh inactive.
Screening COc1ccc(NC(=O)CN(C)C(=O)c2ccc(NS(=O)(=O)c3cccc([N+](=O)[O-])c3)cc2)cc1 returned HT1080-NT tox inactive, TDP1 cell noCPT inactive, HT1080 IDH1KD tx inactive, uPA surface inh inactive, DT40 TDP1 CPT inconclusive and IL-1B inflam inh inactive.
Cc1ccc(SCC(=O)Nc2nnc(C(C)(C)C)s2)cc1 was read as HT1080-NT tox inactive, TDP1 cell noCPT inactive, HT1080 IDH1KD tx inactive, uPA surface inh inactive, DT40 TDP1 CPT inactive and IL-1B inflam inh inactive.
Screening O=C(NCC(c1cccnc1)N1CCOCC1)c1cccc(Cl)c1 (centres undefined) returned HT1080-NT tox inactive, TDP1 cell noCPT inactive, HT1080 IDH1KD tx inactive, uPA surface inh inactive, DT40 TDP1 CPT inactive and IL-1B inflam inh inactive.
Cc1nc(-c2cccc(F)c2)sc1CCNC(=O)C(=O)Nc1ccc2c(c1)OCO2 was read as TDP1 cell noCPT inactive and DT40 TDP1 CPT inconclusive.
